Assay [1] concerns the target Estrogen receptor (Homo sapiens) (UniProt P03372). The assay is described as follows: qHTS assay to identify small molecule agonists of the estrogen receptor alpha (ER-alpha) signaling pathway in the presence of an antagonist (AID 1259383; calls by dose curve; note: top concentration of the series differs between compounds; nearly all actives have a fitted effect of over 15% in size). Summed up:
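Quantitative HTS confirmation: compounds titrated at 15 concentrations onto estrogen-deprived VM7Luc4E2 cells carrying a four-ERE luciferase construct, with ICI-182,780 present at 10.0nM final. Signal is luminescence after 22hr exposure.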

Assay [2] in a line: qHTS assay to identify small molecule agonists or antagonists of the thyroid stimulating hormone receptor (TSHR) signaling pathway - wild type cell line counter screen (AID 1259384; calls by dose curve). In a few lines: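 Wild-type HEK293 cells were plated 18 h at 37 C/5% CO2, pin-dosed with compound plus Ro20-1724 medium, held 30 min at room temperature, then given cAMP-d2 and anti-cAMP-cryptate; fluorescence was read after 1 h. Fifteen concentrations, triplicate.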
On the technique in general: qHTS replaces the single test concentration by a dilution series.

The nature of assay [3]: qHTS assay to identify small molecule agonists of the estrogen receptor alpha (ER-alpha) signaling pathway in the presence of an antagonist - cell viability counter screen (AID 1259386).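 Note: series mostly up to about 92 µM; cells exposed to compounds for 22 h at 37 °C before the viability read; nearly all actives have a fitted effect of over 30% in size.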 In a few lines: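 The test measures whether compounds kill ER-alpha reporter cells (VM7Luc4E2) under antagonist co-treatment (ICI-182,780, 10.0nM). Fluorescence from CellTiter-Fluor is read after a 22hr exposure.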

Assay [4] has as its target Progesterone receptor (Homo sapiens) (UniProt P06401). The assay is described as follows: qHTS assay to identify small molecule agonists of the progesterone receptor (PR) signaling pathway (AID 1346784; calls by dose curve; note: nearly all actives have a fitted effect of over 30% in size). In a few lines: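 Fluorescence from LiveBLAzer B/G FRET substrate cleavage (2 hr, RT) reported PR activation in PR-UAS-bla HEK 293T cells treated 16 hr at 37C/5% CO2 with compounds; medium contained 2% charcoal-stripped FBS.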

The target is the same in assay [5]. The assay is described as follows: qHTS assay to identify small molecule antagonists of the progesterone receptor (PR) signaling pathway (AID 1346795; active = well fitted inhibition curve with a large enough effect in the signal ratio in the repeat runs, not every such curve was filed as active; the % refers to the signal ratio). In a few lines: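 Fluorescence intensity measured 2 hr after adding beta-lactamase FRET substrate to PR-UAS-bla HEK293T cells that had been co-treated 16 hr with compound and 1 nM R5020 (final concentration) in 2% charcoal-stripped FBS.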

A short description of assay [6]: qHTS assay to identify small molecule antagonists of the progesterone receptor (PR) signaling pathway - cell viability counter screen (AID 1346798). Note: series mostly up to about 92 µM; nearly all actives have a fitted effect of over 50% in size. Summed up: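 CellTiter-Glo luminescence; PR-UAS-bla HEK293T, 3,000 cells/well; compound + R5020, 16 hr, 37C/5% CO2; 30 min RT before read.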
A short description of assay [7]: qHTS assay to identify small molecule antagonists of the TGF-beta/Smad signaling pathway - cell viability counter screen (AID 1346824). Note: nearly all actives have a fitted effect of over 50% in size. Summed up: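 SBE-bla HEK 293T cells were plated overnight at 37 C, then given compounds in DMSO plus TGF-beta1 (added as 0.25 ng/mL solution) for 5 hr. After the bla read, CellTiter-Glo was added to the same wells and luminescence read after 30 min at room temperature.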

Assay [8] can be described thus: qHTS assay to identify small molecule agonists of the TGF-beta/Smad signaling pathway - cell viability counter screen (AID 1346829). Note: top concentration of the series differs between compounds; nearly all actives have a fitted effect of over 45% in size. Summed up:
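Compound-treated SBE-bla HEK 293T cells (5 hr, 37 C) were assessed for viability with CellTiter-Glo in parallel with the reporter read.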

Assay [9] in a line: qHTS assay to identify small molecule agonists of the progesterone receptor (PR) signaling pathway - cell viability counter screen (AID 1346799; calls by dose curve; note: nearly all actives have a fitted effect of over 45% in size; note: potency is the fitted concentration of half-maximal effect). Summed up:
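In parallel with the beta-lactamase readout, cytotoxicity toward PR-UAS-bla HEK293T cells was measured by CellTiter-Glo luminescence following 16 hr compound incubation in 2% charcoal-stripped FBS medium.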

Assay [10] concerns the target Thyrotropin receptor (Homo sapiens) (UniProt P16473). The assay is described as follows: qHTS assay to identify small molecule antagonists of the thyroid stimulating hormone receptor (TSHR) signaling pathway (AID 1259385; calls by dose curve; note: nearly all actives have a fitted effect of over 20% in size). In a few lines: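 TSHR-HEK293 cells were plated and held 18 h at 37C/5% CO2, then given compound plus Ro20-1724 and stimulated with TSH at 1.5 ng/mL final. After 30 min at room temperature, cAMP was detected with cAMP-d2/anti-cAMP-cryptate (1 h) by fluorescence.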

Molecules are shown by their SMILES. Unmarked numbers belong to inactive results. Inconclusive results are not listed. Calls of active or inactive are those of the source. Unless noted, calls come from the whole dose curve; as a rule, active = well fitted curve in the direction sought with a large enough effect in the repeat runs; inconclusive = weak or mixed curves; inactive = no such curve, though single readings can be large; an effect the other way counts as inactive or inconclusive.
% is set by controls: 0 for no effect and ±100 for the full control effect.

Sequence of Thyrotropin receptor (Homo sapiens) (P16473 whole entry, looked up): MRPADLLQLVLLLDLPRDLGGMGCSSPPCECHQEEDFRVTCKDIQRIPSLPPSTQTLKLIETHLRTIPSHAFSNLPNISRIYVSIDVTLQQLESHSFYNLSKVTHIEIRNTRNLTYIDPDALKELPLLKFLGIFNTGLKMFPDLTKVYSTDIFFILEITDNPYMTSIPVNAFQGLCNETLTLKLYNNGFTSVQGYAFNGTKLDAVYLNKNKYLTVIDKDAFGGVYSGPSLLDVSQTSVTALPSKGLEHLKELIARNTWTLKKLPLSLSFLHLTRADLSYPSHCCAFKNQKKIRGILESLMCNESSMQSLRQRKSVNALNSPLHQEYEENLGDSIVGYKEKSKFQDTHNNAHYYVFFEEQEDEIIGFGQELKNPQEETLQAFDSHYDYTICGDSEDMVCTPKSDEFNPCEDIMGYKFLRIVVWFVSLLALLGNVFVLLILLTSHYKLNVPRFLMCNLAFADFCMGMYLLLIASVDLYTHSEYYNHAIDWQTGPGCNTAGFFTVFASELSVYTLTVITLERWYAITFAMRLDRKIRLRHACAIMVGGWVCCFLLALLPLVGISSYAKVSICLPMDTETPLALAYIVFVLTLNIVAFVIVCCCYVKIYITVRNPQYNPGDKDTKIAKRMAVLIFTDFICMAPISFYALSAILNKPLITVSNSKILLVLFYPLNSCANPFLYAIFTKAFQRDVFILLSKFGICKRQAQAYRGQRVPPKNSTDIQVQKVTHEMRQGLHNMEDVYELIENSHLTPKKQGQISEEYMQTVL
Sequence of Progesterone receptor (Homo sapiens) (P06401 whole entry, looked up): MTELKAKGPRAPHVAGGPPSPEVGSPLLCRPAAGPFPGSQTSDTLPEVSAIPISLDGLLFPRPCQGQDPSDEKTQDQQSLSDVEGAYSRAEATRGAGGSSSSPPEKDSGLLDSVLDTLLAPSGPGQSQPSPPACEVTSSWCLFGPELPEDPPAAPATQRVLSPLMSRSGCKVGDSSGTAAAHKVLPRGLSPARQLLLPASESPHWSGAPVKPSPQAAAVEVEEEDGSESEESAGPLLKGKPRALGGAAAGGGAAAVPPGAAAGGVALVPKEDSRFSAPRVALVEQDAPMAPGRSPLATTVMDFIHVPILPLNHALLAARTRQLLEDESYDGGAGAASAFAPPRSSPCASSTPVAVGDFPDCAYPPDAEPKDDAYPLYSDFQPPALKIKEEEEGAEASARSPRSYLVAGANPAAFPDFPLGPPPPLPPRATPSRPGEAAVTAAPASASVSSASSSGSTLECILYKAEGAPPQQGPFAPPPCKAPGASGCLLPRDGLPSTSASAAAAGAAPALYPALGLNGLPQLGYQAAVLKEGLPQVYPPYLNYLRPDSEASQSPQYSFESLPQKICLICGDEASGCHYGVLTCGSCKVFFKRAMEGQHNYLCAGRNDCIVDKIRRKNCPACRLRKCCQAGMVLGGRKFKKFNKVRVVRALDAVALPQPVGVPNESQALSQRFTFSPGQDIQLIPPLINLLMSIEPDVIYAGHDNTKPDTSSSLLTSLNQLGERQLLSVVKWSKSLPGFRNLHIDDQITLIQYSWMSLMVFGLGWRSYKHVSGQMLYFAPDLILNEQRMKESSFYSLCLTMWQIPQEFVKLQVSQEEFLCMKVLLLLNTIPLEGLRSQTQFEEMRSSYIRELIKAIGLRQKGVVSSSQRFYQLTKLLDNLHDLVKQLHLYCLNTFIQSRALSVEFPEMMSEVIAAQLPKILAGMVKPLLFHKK
Sequence of Estrogen receptor (Homo sapiens) (P03372 whole entry, looked up): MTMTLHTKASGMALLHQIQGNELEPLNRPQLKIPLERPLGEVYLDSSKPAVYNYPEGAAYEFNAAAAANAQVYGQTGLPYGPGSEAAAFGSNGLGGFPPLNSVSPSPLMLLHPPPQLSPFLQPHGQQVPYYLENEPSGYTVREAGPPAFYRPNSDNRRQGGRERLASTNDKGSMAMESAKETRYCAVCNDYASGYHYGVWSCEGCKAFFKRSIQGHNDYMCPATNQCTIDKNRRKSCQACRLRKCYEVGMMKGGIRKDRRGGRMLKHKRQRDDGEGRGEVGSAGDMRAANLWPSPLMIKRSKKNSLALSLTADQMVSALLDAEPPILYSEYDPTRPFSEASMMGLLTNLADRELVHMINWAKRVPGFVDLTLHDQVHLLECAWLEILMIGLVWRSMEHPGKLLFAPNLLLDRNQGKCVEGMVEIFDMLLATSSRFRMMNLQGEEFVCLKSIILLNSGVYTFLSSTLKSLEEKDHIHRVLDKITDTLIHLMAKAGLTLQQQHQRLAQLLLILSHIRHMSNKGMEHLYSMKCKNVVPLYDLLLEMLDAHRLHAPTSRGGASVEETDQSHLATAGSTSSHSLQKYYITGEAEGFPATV

Regarding `COC(=O)N/N=C/c1c[n+]([O-])c2ccccc2[n+]1[O-]`, the Potency entry in [1], in [4] and in assay [5] was “inactive” each time. In addition, the call in [2], in assay [3], in [6], in [7] and in assay [8] was inactive.
For the compound `O=C(O)COc1ccc2ccccc2c1`, the Potency entry in [1], in assay [4], in assay [5] and in [9] was “inactive” each time. Moreover, the outcome in [3], in [6], in assay [7] and in [8] was inactive.
As for `CCOC(=O)CN1CCCC1=O`, the Potency result in [1], in assay [4] and in [5] was “inactive” in each case. Also, the result in [3], in assay [6], in assay [7] and in assay [8] was inactive.
With `Cc1cc2c(cc1CC(=O)c1sccc1S(=O)(=O)Nc1onc(C)c1Cl)OCO2`, the Potency result in assay [1], in assay [4], in assay [5] and in [9] was “inactive” in each case. Besides, the outcome in [3], in assay [6], in assay [7] and in assay [8] was inactive.
On to `C[C@@H](CN1CC(=O)NC(=O)C1)N1CC(=O)NC(=O)C1`, for which the Potency entry in [1], in assay [4], in assay [5] and in [9] was “inactive” each time. Further, the outcome in [3], in assay [6], in [7] and in assay [8] was inactive.
Take `CC(=O)Oc1ccc(C(C)=O)cc1`: the Potency result in [1], in [4], in [5] and in assay [9] was “inactive” throughout. Moreover, the call in assay [2], in [3] and in assay [7] was inactive.
For `C=C(C)C(=O)OCCCC`, the compound was classed as inactive in assay [2], in [10], in [3], in assay [6], in assay [7] and in assay [8]. Moreover, the Potency entry in [4], in assay [5] and in assay [9] was “inactive” throughout.
For `CCc1ncc(C)[nH]1`, the call in assay [2], in assay [10], in assay [3], in [6], in assay [7] and in assay [8] was inactive. Further, the Potency entry in [4], in assay [5] and in assay [9] was “inactive” each time.
In the case of `Cc1ccc2ccccc2n1`, the call in [2], in assay [10], in [3], in assay [6] and in assay [7] was inactive. Also, the Potency result in [4], in assay [5] and in [9] was “inactive” each time.
Regarding `CC(C)(C)NCC(O)COc1cccc2c1CCC(=O)N2` (stereo not drawn), the result in assay [2], in assay [10], in [3], in [6], in assay [7] and in assay [8] was inactive. The Potency entry in assay [4], in assay [5] and in assay [9] was “inactive” throughout.
`COc1cc2nc(N3CCN(C(=O)C4CCCO4)CC3)nc(N)c2cc1OC` (stereo not drawn): the Potency result in [1] and in [9] was “inactive” throughout. The outcome in assay [3], in [6], in [7] and in assay [8] was inactive.
Regarding `O=C[C@@H](O)[C@H](O)[C@H](O)CO`, the outcome in assay [2], in [10], in assay [3], in [6], in assay [7] and in [8] was inactive. In addition, the Potency entry in assay [4], in assay [5] and in assay [9] was “inactive” each time.
Regarding `CC(=O)OCC(=O)[C@@]1(O)CC[C@H]2[C@@H]3CCC4=CC(=O)C=C[C@]4(C)[C@H]3[C@@H](O)C[C@@]21C`, the Potency result in assay [1] is “inactive”. For the same compound, the result in assay [3], in [6], in assay [7] and in assay [8] was inactive.
Regarding `C=CCOC(=O)CCCCCCCC`, the Potency result in assay [1], in assay [4], in [5] and in assay [9] was “inactive” in each case. In addition, the result in assay [3], in assay [7] and in [8] was inactive.
As for `O=P(O)(O)C(O)(Cc1cccnc1)P(=O)(O)O`, the Potency entry in assay [1], in assay [4] and in assay [9] was “inactive” in each case. Further, the outcome in assay [3], in [7] and in [8] was inactive.
Consider `C=CCON/C(CCC)=C1\C(=O)CC(C)(C)C(C(=O)OC)=C1O`, for which the result in [2], in [10], in assay [3], in assay [6] and in assay [7] was inactive. Also, the Potency entry in [4], in [5] and in assay [9] was “inactive” throughout.
In the case of `O=S(=O)(O)c1cc(I)c(O)c2ncccc12`, the outcome in assay [2], in [10], in assay [3], in assay [6], in [7] and in assay [8] was inactive. Moreover, the Potency entry in [4], in [5] and in [9] was “inactive” throughout.
For the compound `C[Si](C)(C)O[Si](O)(O)O`, the Potency result in [1], in assay [4] and in assay [9] was “inactive” each time. The outcome in [3], in [7] and in assay [8] was inactive.
In the case of `C=CCN(CC=C)CC=C`, the compound was classed as inactive in assay [2], in assay [10], in assay [3], in assay [6], in [7] and in assay [8]. The Potency entry in assay [4], in [5] and in assay [9] was “inactive” each time.
Take `CCCCCCCCS(=O)(=O)O`: the compound was called inactive in assay [2], in [10], in assay [3], in [7] and in assay [8]. The Potency result in [4], in assay [5] and in [9] was “inactive” in each case.
For the compound `C=CC(=O)CC`, the outcome in [2], in assay [10], in [3], in [7] and in [8] was inactive. Also, the Potency result in assay [4], in [5] and in [9] was “inactive” in each case.
Regarding `NC[C@H]1O[C@H](O[C@H]2[C@H](O)[C@@H](O[C@H]3O[C@H](CO)[C@@H](O)[C@H](N)[C@H]3O)[C@H](N)C[C@@H]2N)[C@H](N)[C@@H](O)[C@@H]1O`, the cAMP activity change in [2] was 2.25% [at 18.9 µM]. The results for the activity change, negative = inhibition in assay [10] and in assay [5] were 4.59% [at 19 µM] and 11.8% [at 18.9 µM], respectively. Also, the activity change, negative = cytotoxicity is 10% [at 19 µM] in assay [3], 1.42% [at 19 µM] in assay [9] and -5.22% [at 15.8 µM] in assay [8]. In addition, in assay [4], the activation was -1.56% [at 19 µM]. Moreover, the viability change, negative = cytotoxic in [7] was 6.71% [at 15.8 µM].
Turning to `CC(CN1CC(=O)NC(=O)C1)N1CC(=O)NC(=O)C1` (stereo not drawn), the Potency entry in assay [1], in [4], in assay [5] and in assay [9] was “inactive” in each case. For the same compound, the outcome in assay [3], in assay [7] and in [8] was inactive.
For `Cc1ccc(O)c([N+](=O)[O-])c1`, the Potency result in assay [1] and in assay [5] was “inactive” throughout. Further, the outcome in [3], in [7] and in [8] was inactive. Also, the Potency in [9] is 24.6 µM (active).
Consider `CCCC(C)C(O)CC` (stereo not drawn), for which the outcome in [2], in assay [10], in assay [3], in assay [7] and in [8] was inactive. The Potency entry in assay [4], in [5] and in assay [9] was “inactive” throughout.
For the compound `O=C(O)P(=O)(O)O`, the outcome in [2], in [10], in assay [3], in [6] and in assay [7] was inactive. The Potency entry in [4] and in [5] was “inactive” throughout.

(Values after PubChem BioAssay (Tox21).)
